Consider eight compounds from PubChem BioAssay (NCI).

Among the test systems are HCT-15 colon; HT29 colon; SNB-75 CNS; SNB-19 CNS; U251 CNS; PC-3 prostate; SK-MEL-5 melanoma; UACC-62 melanoma; LOX IMVI melanoma; SK-MEL-28 melanoma; SK-MEL-2 melanoma; EKVX NSCLC; SN12C renal; UO-31 renal; TK-10 renal; ACHN renal; CAKI-1 renal; A498 renal; CCRF-CEM leukemia; MOLT-4 leukemia.
Experiment in all cases: NCI-60 one-dose screen, 48 h (100 = growth as untreated, 0 = no growth, -100 = all killed)
What all share (settings): 10 µM

The panel holds about 83,000 compounds, 20% with a hit somewhere; the sample as a whole holds those more often.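 How to read the values: 0–100, growth inhibition (40 = 60% inhibited); 0, no net growth; -100 to 0, cell death (-40 = 40% of starting cells died; -100 = all dead).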 Unmarked numbers belong to inactive results. The source made the active and inactive calls. Rule for the calls: active = growth percent below 10; inactive = the rest.

Take `CN1CCCN(Cc2ccc(C(=O)Nc3cccc(Nc4ccc5c(O)cccc5n4)c3)cc2C(F)(F)F)CC1`: the growth in the experiment with HCT-15 colon was -55.6% (active); in the experiment with HT29 colon, -55.2% (active); with SNB-75 CNS, 13.9%; in the experiment on SNB-19 CNS it was -81.2% (active); with U251 CNS, -65.7% (active); in the experiment on PC-3 prostate it was 2.18% (active). The growth is -100% (active) in the experiment on SK-MEL-5 melanoma; -94.8% (active) in the experiment on UACC-62 melanoma; -95.5% (active) with LOX IMVI melanoma; -100% (active) in the experiment with SK-MEL-28 melanoma; -76.5% (active) with SK-MEL-2 melanoma; -87% (active) in the experiment on EKVX NSCLC. Moreover, the growth was -86.1% (active) in the experiment on SN12C renal; -56.1% (active) with UO-31 renal; -65.3% (active) in the experiment on TK-10 renal; -74.7% (active) with ACHN renal; -85.3% (active) in the experiment on CAKI-1 renal; 61.8% with A498 renal. The growth with CCRF-CEM leukemia is 8.39% (active); in the experiment on MOLT-4 leukemia, 9.64% (active).
For `CN1CCN(c2ccc(C(=O)/C=C/c3ccc(OC(F)F)cc3)cc2)CC1`, the growth in the experiment on HCT-15 colon was -49.1% (active); with HT29 colon, 13.4%; in the experiment on SNB-75 CNS, 73.8%; with SNB-19 CNS it was 47.4%; in the experiment with U251 CNS, -15.6% (active); in the experiment with PC-3 prostate, 25.5%. Besides, the growth is 52.9% in the experiment on SK-MEL-5 melanoma; 44.6% with UACC-62 melanoma; -100% (active) in the experiment with LOX IMVI melanoma; 67.5% in the experiment on SK-MEL-28 melanoma; 111% with SK-MEL-2 melanoma; 80.1% with EKVX NSCLC. Moreover, the growth in the experiment with SN12C renal was 26.4%; in the experiment with UO-31 renal it was 31.4%; with TK-10 renal, 63.8%; in the experiment on ACHN renal, 65.5%; in the experiment on CAKI-1 renal, 65.8%; in the experiment on A498 renal, 51.6%. Also, the figures for the growth in the experiment on CCRF-CEM leukemia and in the experiment with MOLT-4 leukemia were 21.9% and 0.533% (active), respectively.
Consider `COc1ccc(CCN2C(=O)/C(=C/c3csc(C#N)n3)SC2=S)cc1OC`, for which the growth with HCT-15 colon is -45.4% (active); with HT29 colon, -48.4% (active); with SNB-75 CNS it was 71.7%; in the experiment with SNB-19 CNS it was 80%; with U251 CNS it was 89.8%; in the experiment on PC-3 prostate, 71.6%. Also, the growth is 74.2% with SK-MEL-5 melanoma; 46.8% with UACC-62 melanoma; -62.7% (active) in the experiment on LOX IMVI melanoma; 18.9% with SK-MEL-28 melanoma; 85.6% in the experiment with SK-MEL-2 melanoma; 79.8% in the experiment with EKVX NSCLC. Also, the growth in the experiment on SN12C renal is 31.8%; in the experiment on UO-31 renal, 15.5%; in the experiment with TK-10 renal it was 1.31% (active); in the experiment with ACHN renal, 8.31% (active); in the experiment with CAKI-1 renal, 25.3%; in the experiment on A498 renal it was 80%. The growth in the experiment with MOLT-4 leukemia is -10.7% (active).
For the compound `COC(=O)CC1CC1C1Cc2c(nc(N(C)S(C)(=O)=O)nc2C(C)C)-c2ccc(F)cc21` (stereo unspecified), the growth with HCT-15 colon was 58.7%; with HT29 colon, 66.9%; in the experiment on SNB-75 CNS it was 92.3%; in the experiment with SNB-19 CNS, 91.2%; in the experiment with U251 CNS, 84.9%; in the experiment with PC-3 prostate, 33.9%. Also, the growth in the experiment on SK-MEL-5 melanoma is 57.2%; in the experiment on UACC-62 melanoma, 56.5%; in the experiment on LOX IMVI melanoma it was 79.1%; in the experiment with SK-MEL-28 melanoma, 104%; with SK-MEL-2 melanoma, 80.9%; with EKVX NSCLC, 87%. For the same compound, the growth was 94.9% in the experiment on SN12C renal; 71.5% in the experiment with UO-31 renal; 114% in the experiment on TK-10 renal; 86.6% with ACHN renal; 52.1% with CAKI-1 renal; 117% in the experiment on A498 renal. Further, the growth in the experiment with CCRF-CEM leukemia was 61.5%; with MOLT-4 leukemia it was 38.6%.
On to `Cc1ccc(C(=O)CSc2nnc(-c3c[nH]c4ccccc34)n2-c2ccccc2)cc1`, for which the growth with HCT-15 colon is 43.8%; with HT29 colon, 7.13% (active); in the experiment with SNB-75 CNS it was -1.21% (active); in the experiment with SNB-19 CNS, 19.7%; in the experiment with U251 CNS, 9.78% (active); with PC-3 prostate it was 43%. The growth is 32.9% in the experiment on SK-MEL-5 melanoma; 23.9% in the experiment with UACC-62 melanoma; -19.5% (active) in the experiment with LOX IMVI melanoma; 49% with SK-MEL-28 melanoma; 84.7% with SK-MEL-2 melanoma; 53% with EKVX NSCLC. Further, the growth in the experiment on SN12C renal was 24.9%; with UO-31 renal, 30.3%; in the experiment on TK-10 renal, -2.18% (active); in the experiment on ACHN renal it was 20.4%; in the experiment on CAKI-1 renal it was 12.4%; with A498 renal it was 85.8%. The growth was 60.8% in the experiment on CCRF-CEM leukemia and 61.7% with MOLT-4 leukemia.
Regarding `COc1ccc2nc(Cl)c(-c3cc(-c4ccccc4)nc(=S)[nH]3)cc2c1`, the growth was 46.4% in the experiment with HCT-15 colon; 43.7% in the experiment on HT29 colon; 41.5% in the experiment on SNB-75 CNS; 83.6% with SNB-19 CNS; 87.2% in the experiment on U251 CNS; 67.3% in the experiment on PC-3 prostate. Also, the growth is 6.49% (active) in the experiment on SK-MEL-5 melanoma; 23.2% in the experiment on UACC-62 melanoma; 60.3% in the experiment with LOX IMVI melanoma; 50% in the experiment with SK-MEL-28 melanoma; 9.29% (active) in the experiment on SK-MEL-2 melanoma; 65.6% with EKVX NSCLC. The growth in the experiment with SN12C renal was 75.6%; with TK-10 renal it was 129%; with ACHN renal, 51.3%; in the experiment with CAKI-1 renal, 56.9%; with A498 renal, 87.7%; with CCRF-CEM leukemia, 64.5%. Also, the growth in the experiment on MOLT-4 leukemia was 23.8%.
`N#Cc1c(NC(=O)c2ccc(C(F)(F)F)c(Cl)c2)sc2c1CCC(=O)C2`: the growth with HCT-15 colon was -62.3% (active); in the experiment with HT29 colon, -25.8% (active); in the experiment with SNB-75 CNS, -37.7% (active); in the experiment with SNB-19 CNS it was -55.3% (active); in the experiment on U251 CNS, -84.7% (active); with PC-3 prostate it was -10.2% (active). Further, the growth was -98.8% (active) in the experiment on SK-MEL-5 melanoma; -78.9% (active) in the experiment on UACC-62 melanoma; -52.6% (active) in the experiment with LOX IMVI melanoma; -83.4% (active) in the experiment with SK-MEL-28 melanoma; -9.04% (active) in the experiment on SK-MEL-2 melanoma; -79.9% (active) with EKVX NSCLC. The growth in the experiment on UO-31 renal is -98.8% (active); in the experiment on TK-10 renal it was 16%; with ACHN renal, -96.5% (active); in the experiment with CAKI-1 renal, -72% (active); with A498 renal, 74.1%; in the experiment with CCRF-CEM leukemia it was 5.53% (active). Moreover, the growth in the experiment on MOLT-4 leukemia was -6.19% (active).
Turning to `O=C1Nc2cc(Cl)ccc2/C1=C/c1ccc(OCc2ccc(Br)cc2F)cc1`, the growth was -31.8% (active) in the experiment on HCT-15 colon; 5.82% (active) with HT29 colon; -12.2% (active) in the experiment on SNB-75 CNS; -45.4% (active) with SNB-19 CNS; -94.6% (active) with U251 CNS; -42.3% (active) in the experiment with PC-3 prostate. For the same compound, the growth in the experiment with SK-MEL-5 melanoma was -66.7% (active); with UACC-62 melanoma it was -75.2% (active); in the experiment on LOX IMVI melanoma, -94.5% (active); in the experiment with SK-MEL-28 melanoma, -60.7% (active); in the experiment with SK-MEL-2 melanoma, -47.2% (active); in the experiment on EKVX NSCLC, -13.7% (active). In addition, the growth in the experiment on SN12C renal is -48.2% (active); in the experiment with TK-10 renal, -54.8% (active); with ACHN renal it was -79.9% (active); in the experiment on CAKI-1 renal it was -59% (active); with A498 renal it was -46.4% (active); with CCRF-CEM leukemia, 5.01% (active). Moreover, the growth with MOLT-4 leukemia is 10.3%.
